We go through eight molecules from PubChem BioAssay (NCI).

Test systems include SR leukemia; RPMI-8226 leukemia; OVCAR-8 ovarian; OVCAR-5 ovarian; OVCAR-4 ovarian; SK-OV-3 ovarian; IGROV1 ovarian; OVCAR-3 ovarian; HS 578T breast; NCI/ADR-RES ovarian; T-47D breast; BT-549 breast; MDA-MB-435 melanoma; SW-620 colon; MCF7 breast; HCT-116 colon; HCC-2998 colon; KM12 colon.
Experiment in all cases: NCI-60 one-dose screen, 48 h (100 = growth as untreated, 0 = no growth, -100 = all killed)
What all share (settings): 10 µM unless noted

This is part of a sample that, as a whole, favours compounds with a hit. Of some 83,000 tested, about 20% had one in any assay.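 Each cell line was grown in a 96-well plate and treated with one concentration of compound for 48 hours. Values below 10 were considered active.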 Unmarked numbers belong to inactive results. Active and inactive are the calls of the source.

As for `N#CC1CCc2c(c(-c3cn[nH]c3C(F)(F)F)nc3c(F)cc4[nH]ncc4c23)C1` (centres undefined), the growth was 14.5% in the test on SR leukemia; 34.6% in the test on RPMI-8226 leukemia; 43% in the test with OVCAR-8 ovarian; 63.2% in the test with OVCAR-5 ovarian; 59.7% in the test on OVCAR-4 ovarian; -1.91% (active) with SK-OV-3 ovarian. The growth with IGROV1 ovarian is -4.43% (active); in the test with OVCAR-3 ovarian, 16.6%; in the test on HS 578T breast it was -8.7% (active); in the test with NCI/ADR-RES ovarian it was 92.4%; with T-47D breast, 1.96% (active); in the test on BT-549 breast, -11.6% (active). The growth in the test with MDA-MB-435 melanoma is 7.99% (active); in the test with SW-620 colon it was 8.48% (active); with MCF7 breast it was 12.9%; with HCT-116 colon, 5.5% (active); in the test with HCC-2998 colon, 44%; in the test on KM12 colon, 13.6%.

Turning to `CCCCN1C(=O)/C(=c2\sc3n(c2=O)C2C(NN=3)N(CC)C(=O)N2CC)c2ccccc21` (centres undefined), the growth with SR leukemia is 11%; with RPMI-8226 leukemia it was 4.61% (active); with OVCAR-8 ovarian, -12.5% (active); in the test on OVCAR-5 ovarian, 25.8%; with OVCAR-4 ovarian it was 37.5%; in the test with SK-OV-3 ovarian, 24.5%. In addition, the growth in the test on IGROV1 ovarian is 2.64% (active); in the test on OVCAR-3 ovarian, -31.5% (active); with HS 578T breast, 6.5% (active); in the test with NCI/ADR-RES ovarian, -9.17% (active); with T-47D breast, 20.5%; in the test on BT-549 breast, 20.6%. Moreover, the growth in the test on MDA-MB-435 melanoma was -34% (active); in the test on SW-620 colon it was 28.3%; in the test with MCF7 breast, 5.32% (active); in the test on HCT-116 colon, 3.15% (active); in the test with HCC-2998 colon, 6.49% (active); with KM12 colon it was 16.1%.

Consider `CN([O-])c1nc(N(C)[O-])nc(N2CCOCC2)n1.CN([O-])c1nc(N(C)[OH2+])nc(N2CCOCC2)n1.[Fe+3]`, for which the growth was 67.3% [100 µM] in the test on SR leukemia; 81% [100 µM] in the test on RPMI-8226 leukemia; 85.6% [100 µM] with OVCAR-8 ovarian; 110% [100 µM] with OVCAR-5 ovarian; 120% [100 µM] in the test with OVCAR-4 ovarian; 110% [100 µM] in the test with SK-OV-3 ovarian. Also, the growth in the test on IGROV1 ovarian is 112% [100 µM]; in the test on OVCAR-3 ovarian, 60% [100 µM]; in the test on HS 578T breast, 98.2% [100 µM]; in the test on NCI/ADR-RES ovarian it was 104% [100 µM]; in the test on T-47D breast, 93% [100 µM]; with BT-549 breast, 85.8% [100 µM]. In addition, the growth was -30.5% [100 µM] (active) with MDA-MB-435 melanoma; 58.3% [100 µM] in the test with SW-620 colon; 90.1% [100 µM] with MCF7 breast; 65.8% [100 µM] in the test with HCT-116 colon; 114% [100 µM] in the test with HCC-2998 colon; 33.6% [100 µM] with KM12 colon.

For the molecule `O=C1Nc2ccccc2/C1=C\c1nc(-c2ccccc2F)n2ccccc12`, the growth in the test on SR leukemia is 49.6%; with RPMI-8226 leukemia it was 44.6%; in the test on OVCAR-8 ovarian, 5.14% (active); with OVCAR-5 ovarian it was 47.8%; with OVCAR-4 ovarian it was -34.4% (active); in the test on SK-OV-3 ovarian it was -0.955% (active). The growth is 2.99% (active) in the test on IGROV1 ovarian; 6.22% (active) in the test on OVCAR-3 ovarian; 12% in the test on HS 578T breast; 9.77% (active) in the test on NCI/ADR-RES ovarian; 21.2% with T-47D breast; 24.5% in the test with BT-549 breast. For the same molecule, the growth in the test with MDA-MB-435 melanoma was 44.1%; in the test with SW-620 colon it was 26.2%; in the test with MCF7 breast, 27.8%; in the test with HCT-116 colon, -36.4% (active); in the test with HCC-2998 colon, 86.1%; with KM12 colon, 34.4%.

Take `C=C(C)[C@@H]1CC[C@]2(C(=O)NCC#CCN3CCN(C)CC3)CC[C@]3(C)[C@H](CC[C@@H]4[C@@](C)(CCC#N)[C@H](C(=C)C)CC[C@]43C)[C@@H]12`: the growth is -12.1% (active) with SR leukemia; 33.6% in the test on RPMI-8226 leukemia; 70.7% in the test with OVCAR-8 ovarian; 64.5% in the test with OVCAR-5 ovarian; 52.8% in the test with OVCAR-4 ovarian; 72.6% with SK-OV-3 ovarian. For the same molecule, the growth with IGROV1 ovarian is 43.5%; in the test on OVCAR-3 ovarian it was 54.2%; in the test with HS 578T breast, 65.5%; with NCI/ADR-RES ovarian, 55.8%; in the test with T-47D breast, 34.9%; in the test on BT-549 breast, 78.6%. In addition, the growth was 54.6% with MDA-MB-435 melanoma; 45.5% with SW-620 colon; 50.5% in the test on MCF7 breast; 26.4% with HCT-116 colon; 25.2% in the test with HCC-2998 colon; 45.9% in the test on KM12 colon.

Take `Nc1nc(=S)c2ncn(C3OC(COP(=O)(O)O)C(O)C3O)c2[nH]1` (centres undefined): the growth in the test with SR leukemia was 11.7%; in the test on RPMI-8226 leukemia, 10.9%; with OVCAR-8 ovarian, 13.8%; in the test on OVCAR-5 ovarian, 36.8%; with OVCAR-4 ovarian, 32.2%; in the test on SK-OV-3 ovarian, 5.27% (active). The growth in the test on IGROV1 ovarian is 44.2%; with OVCAR-3 ovarian, 7.25% (active); in the test with HS 578T breast it was 67.5%; in the test on NCI/ADR-RES ovarian it was 20.9%; with T-47D breast, 30.4%; in the test with BT-549 breast, 48.8%. Besides, the growth in the test on MDA-MB-435 melanoma was 15.5%; with SW-620 colon, 32.2%; in the test with MCF7 breast, 9.34% (active); in the test with HCT-116 colon it was 22.9%; in the test on HCC-2998 colon it was 20.8%; in the test with KM12 colon, 18.4%.

For the molecule `N=C(N)c1ccc(-c2ccc(-c3ccc(F)cc3)o2)o1`, the growth is -8.15% (active) with SR leukemia; -2.26% (active) in the test with RPMI-8226 leukemia; 5% (active) in the test with OVCAR-8 ovarian; 58.4% in the test with OVCAR-5 ovarian; 62% with OVCAR-4 ovarian; 28.1% with SK-OV-3 ovarian. The growth with IGROV1 ovarian was 44.9%; in the test with OVCAR-3 ovarian, 7.31% (active); with HS 578T breast, 30.5%; in the test on NCI/ADR-RES ovarian, 22.6%; with T-47D breast, 21.4%; with BT-549 breast, 55.3%. The growth is -76.9% (active) in the test with MDA-MB-435 melanoma; -36.7% (active) with SW-620 colon; 10.5% in the test with MCF7 breast; 2.27% (active) with HCT-116 colon; 18.4% in the test on HCC-2998 colon; 7.92% (active) in the test on KM12 colon.

With `O=C(c1ccc(Cl)cc1)N1CCN(c2ccnc3cc(Cl)ccc23)CC1`, the growth is 122% in the test on SR leukemia; 75.9% in the test with RPMI-8226 leukemia; 87.3% in the test with OVCAR-8 ovarian; 93% in the test with OVCAR-5 ovarian; 70.7% in the test on OVCAR-4 ovarian; 93.6% with SK-OV-3 ovarian. The growth in the test on IGROV1 ovarian is 92.9%; in the test with OVCAR-3 ovarian, 100%; in the test on HS 578T breast, 99.3%; with NCI/ADR-RES ovarian, 87.7%; with T-47D breast, 58%; in the test on BT-549 breast, 106%. The growth is 97.5% in the test with MDA-MB-435 melanoma; 104% in the test with SW-620 colon; 83.7% with MCF7 breast; 81.5% in the test on HCT-116 colon; 108% in the test with HCC-2998 colon; 94.9% in the test with KM12 colon.
